From ChEMBL document CHEMBL2218924, “A broad activity screen in support of a chemogenomic map for kinase signalling research and drug discovery” (Biochem J, 2013) come the findings set out here.

Assay [1] addresses T1, Ephrin type-A receptor 3 (Homo sapiens) (UniProt P29320).
T1 sequence (whole entry): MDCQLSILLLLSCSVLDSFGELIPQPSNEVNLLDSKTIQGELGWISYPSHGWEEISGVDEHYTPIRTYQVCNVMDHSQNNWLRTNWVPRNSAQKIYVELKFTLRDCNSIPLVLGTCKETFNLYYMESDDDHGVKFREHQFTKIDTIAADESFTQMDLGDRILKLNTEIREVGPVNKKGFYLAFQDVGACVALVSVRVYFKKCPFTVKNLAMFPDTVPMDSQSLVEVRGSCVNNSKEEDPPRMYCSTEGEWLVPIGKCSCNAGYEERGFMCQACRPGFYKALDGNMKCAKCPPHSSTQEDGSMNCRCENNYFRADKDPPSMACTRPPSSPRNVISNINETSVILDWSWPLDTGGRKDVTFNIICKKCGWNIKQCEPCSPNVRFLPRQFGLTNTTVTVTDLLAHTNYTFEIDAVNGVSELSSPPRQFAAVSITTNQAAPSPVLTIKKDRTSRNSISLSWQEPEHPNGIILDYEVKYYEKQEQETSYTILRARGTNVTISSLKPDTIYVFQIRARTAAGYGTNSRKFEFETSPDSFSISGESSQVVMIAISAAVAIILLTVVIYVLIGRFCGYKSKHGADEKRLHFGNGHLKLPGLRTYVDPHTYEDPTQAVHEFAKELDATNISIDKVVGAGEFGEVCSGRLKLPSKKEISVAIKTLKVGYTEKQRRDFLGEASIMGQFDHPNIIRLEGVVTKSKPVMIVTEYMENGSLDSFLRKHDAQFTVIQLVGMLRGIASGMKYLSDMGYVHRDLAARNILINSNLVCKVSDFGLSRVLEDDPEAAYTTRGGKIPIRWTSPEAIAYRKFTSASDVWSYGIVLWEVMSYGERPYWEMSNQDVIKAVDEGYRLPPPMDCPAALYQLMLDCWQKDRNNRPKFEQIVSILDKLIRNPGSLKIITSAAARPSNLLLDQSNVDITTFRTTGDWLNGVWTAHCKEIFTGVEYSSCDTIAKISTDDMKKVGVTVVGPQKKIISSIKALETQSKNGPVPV
Particulars: at 10 µM.

In assay [2] the target is Ephrin type-A receptor 4 (Homo sapiens) (UniProt P54764). Particulars: at 1 µM.
The target is the same in assay [3]. Particulars: at 10 µM.
Assay [4] concerns the target Ephrin type-A receptor 5 (Homo sapiens) (UniProt P54756). Particulars: at 1 µM.
The target is the same in assay [5]. Particulars: at 10 µM.
The target in assay [6] is Ephrin type-A receptor 7 (Homo sapiens) (UniProt Q15375). The conditions noted are these: at 1 µM.
Assay [7] has the same target. Particulars: at 10 µM.
Assay [8] concerns the target T2, Ephrin type-A receptor 8 (Homo sapiens) (UniProt P29322).
T2 sequence (whole entry): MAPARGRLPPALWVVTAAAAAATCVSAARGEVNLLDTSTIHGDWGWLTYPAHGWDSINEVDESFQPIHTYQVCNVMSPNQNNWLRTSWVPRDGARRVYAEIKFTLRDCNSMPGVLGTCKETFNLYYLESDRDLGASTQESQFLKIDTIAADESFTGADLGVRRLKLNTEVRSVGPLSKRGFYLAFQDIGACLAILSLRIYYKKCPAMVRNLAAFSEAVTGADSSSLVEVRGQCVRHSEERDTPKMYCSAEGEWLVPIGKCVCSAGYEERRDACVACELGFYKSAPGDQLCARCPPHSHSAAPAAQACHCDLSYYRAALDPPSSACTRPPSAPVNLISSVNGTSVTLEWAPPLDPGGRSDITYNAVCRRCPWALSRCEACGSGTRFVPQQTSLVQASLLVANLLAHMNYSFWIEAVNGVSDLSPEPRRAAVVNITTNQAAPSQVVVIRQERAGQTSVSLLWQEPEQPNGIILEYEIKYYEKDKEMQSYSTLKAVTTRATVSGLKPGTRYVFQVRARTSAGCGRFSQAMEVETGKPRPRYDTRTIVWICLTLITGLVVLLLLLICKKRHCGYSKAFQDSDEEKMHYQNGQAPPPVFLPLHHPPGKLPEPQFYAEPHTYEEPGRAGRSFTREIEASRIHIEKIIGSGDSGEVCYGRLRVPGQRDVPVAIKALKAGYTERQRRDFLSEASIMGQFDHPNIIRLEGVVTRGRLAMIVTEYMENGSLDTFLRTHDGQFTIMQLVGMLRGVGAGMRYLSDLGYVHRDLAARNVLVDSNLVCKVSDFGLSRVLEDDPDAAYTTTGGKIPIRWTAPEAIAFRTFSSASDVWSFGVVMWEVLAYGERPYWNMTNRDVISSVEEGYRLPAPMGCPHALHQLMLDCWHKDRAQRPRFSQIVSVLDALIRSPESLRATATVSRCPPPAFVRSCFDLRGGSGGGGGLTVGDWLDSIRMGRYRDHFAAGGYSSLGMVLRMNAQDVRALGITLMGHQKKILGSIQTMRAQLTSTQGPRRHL
Particulars: at 1 µM.

Assay [9] concerns the target T2, Ephrin type-A receptor 8 (Homo sapiens). Particulars: at 10 µM.
Assay [10] addresses T3, Ephrin type-B receptor 1 (Homo sapiens) (UniProt P54762).
T3 sequence (whole entry): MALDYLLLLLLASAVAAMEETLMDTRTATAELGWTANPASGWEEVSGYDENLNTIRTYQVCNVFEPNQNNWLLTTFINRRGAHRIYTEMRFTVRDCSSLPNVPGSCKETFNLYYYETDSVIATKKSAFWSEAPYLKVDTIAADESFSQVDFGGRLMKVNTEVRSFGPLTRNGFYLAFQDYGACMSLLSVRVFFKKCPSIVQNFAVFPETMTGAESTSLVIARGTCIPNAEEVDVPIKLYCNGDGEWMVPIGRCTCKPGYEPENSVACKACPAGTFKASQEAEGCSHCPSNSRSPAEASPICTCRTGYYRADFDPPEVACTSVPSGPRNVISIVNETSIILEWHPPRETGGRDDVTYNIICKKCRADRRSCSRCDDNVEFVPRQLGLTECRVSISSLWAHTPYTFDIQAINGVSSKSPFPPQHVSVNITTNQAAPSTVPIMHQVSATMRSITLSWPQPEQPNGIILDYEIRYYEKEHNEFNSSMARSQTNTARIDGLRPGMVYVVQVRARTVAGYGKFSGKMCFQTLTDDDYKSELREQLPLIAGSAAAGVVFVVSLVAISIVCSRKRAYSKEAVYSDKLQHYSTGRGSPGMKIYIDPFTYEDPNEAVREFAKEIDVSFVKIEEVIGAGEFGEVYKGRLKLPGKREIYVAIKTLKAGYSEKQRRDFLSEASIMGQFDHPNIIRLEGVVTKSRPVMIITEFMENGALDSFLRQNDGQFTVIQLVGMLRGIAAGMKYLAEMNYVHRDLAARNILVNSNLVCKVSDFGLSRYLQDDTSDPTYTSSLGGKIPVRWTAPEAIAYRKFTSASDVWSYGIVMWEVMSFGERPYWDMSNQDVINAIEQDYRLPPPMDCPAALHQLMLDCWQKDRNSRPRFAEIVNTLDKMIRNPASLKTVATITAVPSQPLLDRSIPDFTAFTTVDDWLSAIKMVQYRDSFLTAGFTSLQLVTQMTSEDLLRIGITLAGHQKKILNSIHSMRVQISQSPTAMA
Particulars: at 1 µM.

Chain of Ephrin type-A receptor 4 (Homo sapiens) (P54764 whole entry): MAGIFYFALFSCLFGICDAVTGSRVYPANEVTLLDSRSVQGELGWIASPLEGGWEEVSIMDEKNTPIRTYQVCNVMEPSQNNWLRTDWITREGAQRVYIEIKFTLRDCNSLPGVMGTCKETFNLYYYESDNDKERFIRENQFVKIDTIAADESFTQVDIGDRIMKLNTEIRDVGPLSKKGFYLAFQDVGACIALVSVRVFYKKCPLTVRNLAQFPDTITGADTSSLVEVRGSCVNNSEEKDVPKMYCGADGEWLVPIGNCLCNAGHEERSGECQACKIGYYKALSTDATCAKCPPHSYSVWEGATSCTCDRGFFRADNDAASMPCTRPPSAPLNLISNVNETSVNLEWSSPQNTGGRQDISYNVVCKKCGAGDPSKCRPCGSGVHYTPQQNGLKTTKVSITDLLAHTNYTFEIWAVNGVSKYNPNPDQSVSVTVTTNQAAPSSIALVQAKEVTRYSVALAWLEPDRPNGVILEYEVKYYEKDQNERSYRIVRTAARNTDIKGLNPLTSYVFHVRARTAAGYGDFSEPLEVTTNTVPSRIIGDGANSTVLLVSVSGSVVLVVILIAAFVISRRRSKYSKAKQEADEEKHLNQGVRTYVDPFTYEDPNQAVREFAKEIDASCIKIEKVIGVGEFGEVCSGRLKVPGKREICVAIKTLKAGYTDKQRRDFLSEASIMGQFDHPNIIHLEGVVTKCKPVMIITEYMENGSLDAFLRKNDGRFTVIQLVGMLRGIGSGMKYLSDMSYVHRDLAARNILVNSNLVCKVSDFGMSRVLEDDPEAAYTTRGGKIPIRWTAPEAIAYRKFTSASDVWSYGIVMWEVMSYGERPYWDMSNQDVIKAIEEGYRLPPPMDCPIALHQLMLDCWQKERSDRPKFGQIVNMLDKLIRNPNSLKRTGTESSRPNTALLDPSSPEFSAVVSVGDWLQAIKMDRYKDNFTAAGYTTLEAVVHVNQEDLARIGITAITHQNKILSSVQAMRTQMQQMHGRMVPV
Chain of Ephrin type-A receptor 7 (Homo sapiens) (Q15375 28-998 limits assumed): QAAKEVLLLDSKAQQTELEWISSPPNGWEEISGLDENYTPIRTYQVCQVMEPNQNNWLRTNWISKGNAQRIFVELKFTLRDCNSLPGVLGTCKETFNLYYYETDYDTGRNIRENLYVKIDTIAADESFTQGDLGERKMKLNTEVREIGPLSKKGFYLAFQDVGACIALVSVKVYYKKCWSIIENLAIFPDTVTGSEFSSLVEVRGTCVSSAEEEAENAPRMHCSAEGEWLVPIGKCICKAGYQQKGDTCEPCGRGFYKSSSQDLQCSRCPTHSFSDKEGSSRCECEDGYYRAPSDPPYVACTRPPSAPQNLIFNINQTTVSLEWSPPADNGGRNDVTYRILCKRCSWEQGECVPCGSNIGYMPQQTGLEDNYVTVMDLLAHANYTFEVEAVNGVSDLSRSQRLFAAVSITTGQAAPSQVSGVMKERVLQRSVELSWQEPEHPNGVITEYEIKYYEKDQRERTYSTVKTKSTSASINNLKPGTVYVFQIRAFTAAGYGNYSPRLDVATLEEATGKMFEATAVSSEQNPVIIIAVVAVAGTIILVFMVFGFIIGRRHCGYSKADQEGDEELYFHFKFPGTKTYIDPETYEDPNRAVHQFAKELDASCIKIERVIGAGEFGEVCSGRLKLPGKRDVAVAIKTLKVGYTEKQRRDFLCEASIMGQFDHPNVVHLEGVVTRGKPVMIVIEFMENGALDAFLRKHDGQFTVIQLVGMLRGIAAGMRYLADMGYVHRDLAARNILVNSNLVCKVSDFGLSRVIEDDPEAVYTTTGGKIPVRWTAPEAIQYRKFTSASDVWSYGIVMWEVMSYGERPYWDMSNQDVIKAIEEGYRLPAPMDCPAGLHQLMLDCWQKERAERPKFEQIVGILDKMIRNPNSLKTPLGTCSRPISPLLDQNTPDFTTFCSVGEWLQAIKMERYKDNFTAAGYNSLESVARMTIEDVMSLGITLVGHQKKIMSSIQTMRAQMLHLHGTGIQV
Chain of Ephrin type-A receptor 5 (Homo sapiens) (P54756 whole entry): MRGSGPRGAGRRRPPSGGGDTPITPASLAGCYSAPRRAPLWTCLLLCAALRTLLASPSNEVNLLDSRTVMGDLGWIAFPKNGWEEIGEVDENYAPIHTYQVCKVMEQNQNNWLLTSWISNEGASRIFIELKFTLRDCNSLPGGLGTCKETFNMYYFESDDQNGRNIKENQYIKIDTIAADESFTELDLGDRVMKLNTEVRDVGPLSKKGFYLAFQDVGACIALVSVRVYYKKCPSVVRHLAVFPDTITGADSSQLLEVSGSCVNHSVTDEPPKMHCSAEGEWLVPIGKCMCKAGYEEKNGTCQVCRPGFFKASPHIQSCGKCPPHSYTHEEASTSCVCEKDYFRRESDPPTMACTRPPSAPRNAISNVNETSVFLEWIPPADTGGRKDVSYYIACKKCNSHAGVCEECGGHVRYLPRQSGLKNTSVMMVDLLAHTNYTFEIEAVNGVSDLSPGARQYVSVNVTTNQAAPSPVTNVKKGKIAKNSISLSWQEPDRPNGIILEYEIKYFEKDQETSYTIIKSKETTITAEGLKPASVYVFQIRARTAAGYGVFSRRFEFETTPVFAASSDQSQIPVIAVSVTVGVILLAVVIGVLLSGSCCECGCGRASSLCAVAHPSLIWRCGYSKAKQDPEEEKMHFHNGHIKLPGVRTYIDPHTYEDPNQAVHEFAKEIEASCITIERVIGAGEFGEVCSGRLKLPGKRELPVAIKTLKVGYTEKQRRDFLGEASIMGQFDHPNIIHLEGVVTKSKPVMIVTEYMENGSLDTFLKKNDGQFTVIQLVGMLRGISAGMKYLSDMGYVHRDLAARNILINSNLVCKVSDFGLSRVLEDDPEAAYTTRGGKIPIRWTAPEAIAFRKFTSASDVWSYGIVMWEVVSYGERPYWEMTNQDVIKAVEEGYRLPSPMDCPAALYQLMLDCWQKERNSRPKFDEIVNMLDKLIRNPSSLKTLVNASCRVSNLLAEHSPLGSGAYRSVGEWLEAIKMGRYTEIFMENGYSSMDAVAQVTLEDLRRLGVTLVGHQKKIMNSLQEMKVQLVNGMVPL

On to `Cn1cnc2cc3c(Nc4cccc(Br)c4)ncnc3cc21`, for which the residual activity stood at 30% in [1]; 106% in [2]; 88% in [3]; 82% in assay [4]; 40% in [5]; 77% in assay [6]. For the same molecule, the residual activity in assay [7] is 39%; in assay [8], 86%; in assay [9], 63%; in [10] it was 70%.

Broadly, the residual activity is the signal under treatment as a percentage of the control signal.
